SKN-1 block = inhibitors of C. elegans SKN-1. C. elegans VP596 Pgst-4::GFP/RFP ratio, acrylamide-induced, 24 h. AID 624304. 360,000 tested, 0.49% active. inhibition, % at 21.8 µM;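 active means interference check ratio from 0.5 to 1.5 plus GFP to RFP signal ratio inhibition reaching or exceeding a fixed threshold, cut at about 30% in these data, passing the limit was not always enough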
CRFR2-BP ag = CRF-BP/CRF-R2 complex agonism | 350,000 tested, 0.46% active | activation, % at 13.2 µM | HEK293 CRF-R2/CRF-BP, calcium dye fluorescence (FLIPR); percent of saturating CRF peptide response | AID 588473;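 active means activation of at least 50%, plus an integration ratio under a set limit after plate pattern correction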;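 further: plate controls were neutral control wells without compound for no effect and CRF at EC100 for full effect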
hiPSC survival = enhancers of human iPSC single-cell survival; hiPSC single-cell survival, ATPlite luminescence; 100% = ROCK inhibitor wells, 0% = DMSO; survival enhancement, % at 20 µM; 360,000 tested, 0.044% active; AID 602274; in the data active means survival enhancement above about 18%;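 further: cells exposed to compounds for 16 hours before the ATP read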
CRFR2-BP antag = antagonists of CRF-binding protein/CRF-R2 receptor complex; HEK293 CRF-R2/CRF-BP, CRF-induced calcium fluorescence; inhibition, % at 11.8 µM; 350,000 tested, 0.59% active;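 active means inhibition of the ligand-induced calcium signal above about 50% at the single tested concentration, limit read from the data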
H9c2 TAG inh = inhibitors of triacylglycerol accumulation. 230,000 tested, 0.66% active. H9c2 cells, Nile Red lipid (TAG) fluorescence; cells loaded with 200 µM oleic acid. inhibition, % at 12.5 µM. AID 651582;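 active means pattern-corrected inhibition of lipid staining of at least 50% with the nuclear-stain viability signal not falling by more than 50%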;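 further: 0% = DMSO wells and 100% = triacsin C control wells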
Cardio protect = modulators protecting cardiomyocytes from myocardial damage | H9c2 cardiomyocytes, H2O2 injury protection, ATPLite, 2 h | protection from H2O2 cell death, % at 20 µM | 360,000 tested, 0.63% active | AID 588492;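 active means compounds giving at least 50% protection of heart cells from peroxide-induced death in the single-dose screen, raw or plate-pattern-corrected value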;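 further: 0% = DMSO wells with peroxide and 100% = DMSO wells without peroxide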
* marks the source's active call; other numbers are inactive results; . = no result given. A selection: hits, their analogues and other compounds. The true share with any hit is near 2.5%.

SMILES	SKN-1 block	CRFR2-BP ag	hiPSC survival	CRFR2-BP antag	H9c2 TAG inh	Cardio protect
CCOC(=O)N1CCN(C(=O)COC(=O)c2oc3ccc(OC)cc3c2C)CC1	1	0	0	-9	-10	-1
COc1ccc(C)cc1NC(=O)CCCN1C(=O)CN(C)C1=O	-12	0	0	8	6	9
CC(CCCN(C)C)C(Cc1ccccc1)c1ccccc1 (stereo not drawn)	6	-1	-1	-7	20	-6
CC(Oc1ccc(Br)cc1)C(=O)N1CCc2ccccc21 (stereo not drawn)	7	222*	-3	-164	1	6
N=C1/C(=C\c2coc3ccccc3c2=O)C(=O)N=C2SC(c3ccncc3)=NN12	-17	159*	0	-118	-3	0
CCOC(=O)CNC(=O)CSc1nc2nc(C)c(Br)cc2[nH]1	9	3	2	-7	-14	50*
CNc1nc2[nH]c(=O)c3c(c2s1)OC(N)=C(C#N)C3c1cccc(F)c1 (stereo not drawn)	0	103*	-1	-157	-3	17
CCOc1ccccc1C(=O)N/N=C/c1cccc2cccnc12	10	1	-1	-2	-7	86*
COc1ccc(OC2(C)CCN(Cc3ccc(-c4ccccc4)o3)C2)cc1 (stereo not drawn)	-17	.	3	.	-17	-9
O=C(Nc1ccccc1F)C1CCN(C(=O)NC2CCCCC2)CC1	2	-2	0	-1	.	-2
CC(=O)Nc1nc(-c2ccc([N+](=O)[O-])cc2)cs1	1	-1	-2	2	17	4
C=CCn1c(SCC(=O)c2ccc(O)c(O)c2)nnc1-c1ccc(OC)cc1	6	-1	2	-3	-1	40
O=C(NCC(=O)N(Cc1ccccc1)C(C(=O)NC1CCCCC1)c1ccco1)c1ccco1 (stereo not drawn)	9	1	1	-5	.	97*
COc1ccc(C2CC(c3ccccc3C(F)(F)F)=NN2c2ccc(S(N)(=O)=O)cc2)cc1 (stereo not drawn)	17	5	-2	59*	-7	8
O=C(COC(=O)Cc1n[nH]c(=O)c2ccccc12)Nc1ccc(Cl)cn1	7	2	0	-7	9	88*
Cn1ncc2c(O/N=C(\N)c3ccc(C(C)(C)C)cc3)ncnc21	4	-2	0	10	86*	-22
O=C(Nc1c(-c2ccccc2)[nH][nH]c1=O)c1ccco1	9	.	3	.	.	4
O=C(Cn1ncc2c([nH]c3ccccc32)c1=O)NCCc1ccccc1	3	3	0	4	.	2
CCOc1cc(NC(=O)c2ccco2)c(OCC)cc1NC(=O)CCc1ccccc1OC	39*	1	-3	6	.	20
Clc1ccc(-c2ccc(C=Nc3ccc(N4CCOCC4)cc3)o2)c(Cl)c1	18	210*	0	-330	19	2
COc1ccc(NC(=O)CC2C(=O)N(C)C(=S)N2Cc2ccc3c(c2)OCO3)cc1 (stereo not drawn)	-5	6	4	-26	.	-2
COc1ccccc1NC(=O)c1cc(-c2ccc(OC)c(OC)c2)nc2ccccc12	2	0	0	-3	.	57*
Cc1ccc(CNC(=O)CNC(=O)c2ccc(C(C)(C)C)cc2)n1C	16	0	0	3	5	-1
CCCCCCCCCCSc1n[nH]c(NC(C)=O)n1	2	-1	0	-12	.	1
COCC(=O)NCc1ccc2c(c1)cc(C)n2C	47*	1	4	9	-8	7
SMILES	SKN-1 block	CRFR2-BP ag	hiPSC survival	CRFR2-BP antag	H9c2 TAG inh	Cardio protect
COc1ccccc1NS(=O)(=O)c1cccc(C(=O)N/N=C/c2c(CO)cnc(C)c2O)c1	-19	16	1	-5	-10	52*
CCOc1ccccc1N(CC)C(=O)c1cc2c(s1)-c1ccccc1S(=O)(=O)C2	8	.	-2	.	-8	13
Cc1ccc(-n2cccn2)c(CN2CCCC(C(=O)c3ccc4c(c3)OCO4)C2)c1 (stereo not drawn)	-4	-1	-1	8	-16	-8
Cc1c(Cl)c(-c2n[nH]c(=S)n2-c2ccc(F)cc2)nn1C	30*	1	3	-6	-12	1
COc1ccc(NC(=O)CN2CCN(C3c4ccccc4-c4ccccc43)CC2)c(OC)c1	19	1	0	-3	41	-3
N#CNC(=Nc1cccc(F)c1)SCc1cccc(F)c1	-11	44	-3	34	.	-29
COc1ccc(Cc2n[nH]c(=O)c3ccccc23)cc1OC	12	8	0	6	13	62*
CCOc1ccc(OCC(=O)Nc2ccccc2C(F)(F)F)cc1	-3	-2	-2	-38	3	-10
COc1cc(C(CC(=O)N2CCCC2)c2c(OC)cc(OC)c3ccc(=O)oc23)cc(OC)c1OC (stereo not drawn)	21	3	-2	0	.	5
CC1=Nc2ccccc2/C1=C/c1c(N)n2c(S(=O)(=O)C(C)C)nsc2nc1=O	0	0	1	26	.	-3
CN1CCN(c2nc(-c3ccccc3O)nc3ccccc23)CC1	2	0	0	-18	.	25
Cc1ccc(NC(=O)c2ccc(OC(=O)COc3ccc(Cl)cc3C)cc2)cc1	6	-1	-1	-4	.	-6
N#C/C(=C\c1ccc(N2CCOCC2)o1)c1nc2ccccc2[nH]1	45	95*	-5	-62	-210	-20
COc1ccccc1OCC(=O)Sc1ccc(C)cc1	-2	-6	1	-9	.	25
Oc1ccc(C=NNc2ccccn2)c(O)c1	-4	-1	-3	-26	53*	0
O=C1CC(c2ccccc2)Sc2nc(-c3ccccc3)c(-c3ccccc3)n21 (stereo not drawn)	3	-1	1	-12	.	0
Cc1ccc(CNC(=O)c2oc3ccc(S(=O)(=O)N4CCOCC4)cc3c2C)cc1	6	-2	1	-30	.	51*
O=S1(=O)C=C(Oc2ccc(F)cc2)c2ccccc21	21	0	-1	-9	-2	-2
O=C(COc1ccc(/C=N/NC(=O)c2cccnc2)cc1)Nc1ccccc1	8	-1	0	-6	15	19
Cc1ccc2nc(N3CCN(c4cccc(C)c4C)CC3)c3nnnn3c2c1	-22	1	1	-9	-1	2
COc1cc(C2C=C(c3cccs3)Nc3ncnn32)cc(OC)c1OC (stereo not drawn)	-34	221*	1	-162	-3	-2
Cc1cc(/C=C2/C(=N)N3C(=NC2=O)SN=C3S(C)(=O)=O)c(C)n1-c1ccc(F)cc1	5	3	-1	25	.	-8
O=c1[nH]c2cccc(F)c2n2cccc12	12	1	0	-51	.	51*
COC(=O)/C=C1\S/C(=N\N=C\CC(=O)OC)NC1=O	37*	2	0	-2	0	-1

High-throughput results from PubChem.
